# Measured values taken from the supplement of paper PMC6555819.
# How the values were obtained:
# Test in all cases: PBM binding z-score (relative to random genomic background probes); higher = stronger binding; sequences stand for … in GC…GCGATTGACAGCGTAGAATGAAGG
# [1] = system: FXR:RXRa (NR concentration 270 nM, RXRa partner concentration 90 nM)
# Procedure, shortened: (§1)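 Binding z-scores were set against random background probes. The data came from custom Agilent 4×180K protein-binding microarrays carrying double-stranded probes with 34-nt variable regions, incubated 1 h with ligand-free nuclear receptor dimers. Partner-specific antibodies detected binding, and scanned fluorescence was regression-normalized.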
# [2] = system: LXRa:RXRa (NR concentration 270 nM, RXRa partner concentration 90 nM)
# Procedure, shortened: as §1
# [3] = system: LXRa homodimer (NR concentration 270 nM)
# Procedure, shortened: as §1
# [4] = system: LXRb:RXRa (NR concentration 270 nM, RXRa partner concentration 90 nM)
# Procedure, shortened: as §1
# [5] = system: LXRb homodimer (NR concentration 270 nM)
# Procedure, shortened: as §1
# [6] = system: PPARa:RXRa (NR concentration 270 nM, RXRa partner concentration 90 nM)
# Procedure, shortened: as §1
# [7] = system: PPARg:RXRa (NR concentration 180 nM, RXRa partner concentration 90 nM)
# Procedure, shortened: as §1
# [8] = system: PPARg:RXRa 270nM:90nM, anti-RXR (NR concentration 270 nM, RXRa partner concentration 90 nM)
# Procedure, shortened: as §1
# [9] = system: PPARg:RXRa 30nM:10nM, anti-RXR (NR concentration 30 nM, RXRa partner concentration 10 nM)
# Procedure, shortened: as §1
# [10] = system: PPARg:RXRa 90nM:30nM, anti-RXR (NR concentration 90 nM, RXRa partner concentration 30 nM)
# Procedure, shortened: as §1
# [11] = system: PPARg:RXRa DBDmut IVT, anti-RXR (DBD mutation: RXRa K156A/R161A, NR concentration 270 nM, RXRa partner concentration 90 nM)
# Procedure, shortened: as §1
# [12] = system: PPARg:RXRa IVT, anti-PPARg (NR concentration 270 nM, RXRa partner concentration 90 nM)
# Procedure, shortened: as §1
# [13] = system: PPARg DBDmut:RXRa IVT, anti-PPARg (DBD mutation: PPARg1 K132A/R137A, NR concentration 270 nM, RXRa partner concentration 90 nM)
# Procedure, shortened: as §1
# [14] = system: PPARg DBDmut IVT, anti-PPARg (DBD mutation: PPARg1 K132A/R137A, NR concentration 270 nM)
# Procedure, shortened: as §1
# [15] = system: PPARg homodimer (NR concentration 180 nM)
# Procedure, shortened: as §1
# [16] = system: PXR:RXRa (NR concentration 270 nM, RXRa partner concentration 90 nM)
# Procedure, shortened: as §1
# [17] = system: PXR homodimer (NR concentration 270 nM)
# Procedure, shortened: as §1
# [18] = system: RARa:RXR (NR concentration 270 nM, RXRa partner concentration 90 nM)
# Procedure, shortened: as §1
# [19] = system: RARa homodimer (NR concentration 270 nM)
# Procedure, shortened: as §1
# [20] = system: RARb:RXRa (NR concentration 270 nM, RXRa partner concentration 90 nM)
# Procedure, shortened: as §1
Sequence,PBM binding z-score [1],PBM binding z-score [2],PBM binding z-score [3],PBM binding z-score [4],PBM binding z-score [5],PBM binding z-score [6],PBM binding z-score [7],PBM binding z-score [8],PBM binding z-score [9],PBM binding z-score [10],PBM binding z-score [11],PBM binding z-score [12],PBM binding z-score [13],PBM binding z-score [14],PBM binding z-score [15],PBM binding z-score [16],PBM binding z-score [17],PBM binding z-score [18],PBM binding z-score [19],PBM binding z-score [20]
AATACTGGGTCATCGTAGGCCAGAGTACGCACAG,3.75,4.06,1.07,2.04,0.0752,4.49,6.86,5.4,3.02,4.86,6.46,6.97,1.65,2.15,1.67,2.44,0.428,2.35,0.903,3.49
TGAAGGAGGTTAAAGATCAGGGAACGTGGCGTCG,2.43,2.05,0.112,1.62,0.187,3.67,4.96,5.81,4.55,6.03,1,2.36,0.183,-0.165,1.34,1.63,0.472,2.7,0.897,1.74
AGTCAAAGTTCAGGACGAGGTAACGTAGAGCACG,4.1,3.8,1.01,2.04,0.385,3.59,4.68,4.62,2.13,3.9,0.103,2.2,0.482,0.536,1.57,2.79,0.943,2.87,0.443,4.25
GCTAGTTGTTCAGTAAAAGGTCACACACCGGTCG,3.26,4.29,4.24,4.06,0.882,4.13,1.84,3.57,1.49,3.27,0.391,1.95,0.53,0.109,3.86,4.88,1.13,5.29,2.41,3.91
CCTACTGGGCCAACGTCATTGATCAGTCAAAGCA,-0.18,-0.496,-0.262,-0.492,-0.8,0.419,0.876,0.556,-0.362,0.3,3.87,4,-0.653,-0.52,0.534,-0.583,-0.509,0.0251,-0.369,-0.00134
ATATGTAGGTTAAGGGTCAGTCAGGTTGGTTCGC,3.7,3.26,1.44,3.34,0.965,6.05,11,9.37,9.35,11.6,7.48,7.77,4.77,2.22,3.78,4.14,2.03,4.53,2.65,3.51
TATATTAGTTGAAGGGCAACCGACGAGTCCGTTT,0.481,0.797,0.861,0.474,1.01,0.509,0.844,1.23,0.993,1.22,0.182,0.973,1.48,1.13,1.26,0.629,0.738,0.321,1.47,1.68
ATTAGCAGGCCAAGTTTGGGTCACTCAAACAAAG,0.082,0.215,-0.128,0.803,-0.539,1.62,0.124,0.309,-0.279,0.138,0.708,1.31,-0.0201,-0.208,0.531,0.924,0.144,1.97,-0.273,1.83
CGTCCAAGGTCAAGTTCAGTGAAAGAGACTCGAA,8.18,5.89,2.13,4.76,2.42,5.94,5.62,5.92,2.3,4.88,2.98,3.88,1.06,-0.344,3.64,5.19,3.9,5.39,2.56,5.66
GCTAGTTGGTCAGTAAAAGTTCACACACCGGTCG,0.899,2.22,4.58,1.73,0.297,1.95,0.79,1.98,0.387,1.5,0.674,0.916,-0.358,0.138,2.26,3.43,3.27,2.53,1.14,2.73
CTCGAAAGGTCGTGCTCAGGAGAGTATACCAAAC,4.89,3.56,0.247,3.12,0.29,4.7,2.62,3.59,1.02,2.48,0.885,1.49,0.0921,0.34,0.909,2.6,0.45,3.47,0.362,3.87
CCGACTGAGGCATAAGGTTACCATAAGCCAGCCC,0.414,2.01,-0.182,1.05,-1.08,1.18,0.973,1.31,-0.0351,0.852,0.216,-0.451,-0.747,-0.854,0.366,0.286,-0.308,1.03,0.101,0.876
CCTATTAGTTGACCATAAGGGGAACCGAAGCTCG,0.142,0.366,0.327,0.217,0.84,0.0558,0.299,0.112,-0.0773,0.104,0.601,0.106,0.62,0.755,1.54,0.541,0.854,0.248,2.37,0.582
CCTACTGGGCTATTCAGAGGTCATTGATCATATG,2.44,4.58,7.28,3.7,0.414,3.44,1.17,2.73,0.812,1.97,2.84,2.73,0.261,0.0805,2.7,4.9,2.27,4.54,0.714,2.79
